Bioassay records (PubChem BioAssay)
A selection: hits, their analogues and other compounds. The true share with any hit is near 21%.
HCV inh: blocks hepatitis C virus | Huh7.5.1 HCVcc-Cre infection, luciferase reporter, 44 h | Potency, µM (titrated, usually from 41.8 µM), actives largely listed as inhibitors | 340,000 tested, 3.4% active | AID 651820
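1,000 cells/well; 4 h culture; + compound; + HCVcc-Cre (~0.5 moi); 44 h; luciferase substrate, RT 15 min; read 15 sec.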
CHX counter: counter-screen for Shiga toxin inhibitors: cycloheximide protein synthesis inhibition | cell reporter, cycloheximide protein synthesis inhibition counterscreen | max response, % | 300,000 tested, 12% active | AID 2314; in the data active = max response mostly above about 13%, no sharp cut-off; inactive = mostly below about 14%; also: read at 38.3 µM for the half of the compounds with a filed dose
Pf growth 48h: P. falciparum growth inhibition at 48 hours (one generation). P. falciparum luciferase growth in erythrocytes, 48 h. Potency, µM (titrated, usually from 28.7 µM), usual class: inhibitors. 310,000 tested, 5.9% active. AID 504832
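Luciferase-expressing P. falciparum in infected erythrocytes (2% hematocrit, 0.1% parasitemia final) in RPMI 1640/0.5% Albumax were exposed to compound for 48 hours at 37 C, 5% CO2; growth read as luminescence.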
Shiga toxin inh: Shiga toxin inhibition; inhibition, % at 38.7 µM; 290,000 tested, 9.2% active; Vero cells, Shiga toxin protein synthesis inhibition reporter; in the data active = inhibition mostly above about 28%, no sharp cut-off; inactive = mostly below about 43%
AMA1-RON2 inh: inhibitors of Plasmodium falciparum AMA1-RON2 interaction. AlphaScreen AMA1-biotinylated RON2 peptide binding. Potency, µM (highest dose often 58.2 µM), usual class: inhibitors. 360,000 tested, 0.2% active. AID 720542; also: nearly all actives have a fitted effect of over 45% in size
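AMA1 (3D7) with his tag at 25 nM final met compounds first, then biotinylated RON2 peptide at 25 nM; detection used donor plus acceptor beads, 10 µg/mL apiece, read by AlphaScreen after 30 min at room temperature.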
Pf growth 96h: P. falciparum growth inhibition at 96 hour, primary screen for plastid delayed-death inhibitors. P. falciparum luciferase reporter growth, 96 h. Potency, µM (highest dose often 28.7 µM), usual class: inhibitors. 320,000 tested, 6.9% active
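Luminescence readout: decreased luciferase signal marks inhibited growth of reporter-expressing P. falciparum in infected red cells (2% hematocrit, 0.05% parasitemia final), exposed to compound two generations (96 h, 37 C, 5% CO2).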
Numbers stand for hits; ! = not active in a repeat; [ ] = dose if it differs, or a comment. Unless noted, calls follow the shape of the dose curve; as a rule, active = well fitted curve in the direction sought with a large enough effect; inconclusive = small, poorly fitted or top-dose-only effect, or another doubt; inactive = no such curve, though single readings can be large; an effect the other way counts as inactive or inconclusive.

`COc1ccc(C2=NN(C(=O)CCC(=O)O)C(c3ccccc3F)C2)cc1` (configuration not stated) gave HCV inh inactive, CHX counter inactive, Pf growth 48h inactive, Shiga toxin inh inactive, AMA1-RON2 inh inactive and Pf growth 96h 2.3µM.
`CCOC(=O)C1CCN(S(=O)(=O)CCNC(=O)c2ccc(F)cc2)CC1` gave HCV inh inactive, Pf growth 48h inconclusive, AMA1-RON2 inh inactive and Pf growth 96h inactive.
For Cc1nc2n[nH]c(N)c2nc1C the results were AMA1-RON2 inh inactive.
`CCC(C)Sc1cc(C)c(C#N)c2nc3ccccc3n12` (configuration not stated) gave HCV inh inconclusive, CHX counter inactive, Pf growth 48h 8.3µM, Shiga toxin inh inactive, AMA1-RON2 inh inactive[2.32 µM] and Pf growth 96h 2.9µM.
Screening COc1ccc([C@H]2C[C@H](O)[C@@H](n3cc(-c4ccc(F)cc4)nn3)CN2C(=O)C2CCCCC2)cc1 returned AMA1-RON2 inh inactive.
COc1cccc(OCCN2CCN(c3ncnc4c3cnn4-c3ccccc3)CC2)c1 was read as HCV inh 7.1µM, CHX counter 18, Pf growth 48h 12µM, Shiga toxin inh inactive, AMA1-RON2 inh inactive and Pf growth 96h 9.3µM.
CCc1nc2ccc(C(=O)N(CC)CCN(C)C)cn2c1N(C)C(=O)c1cccc(OC)c1 was read as AMA1-RON2 inh inactive.
For CCCCN1CC[C@H]2C=CC[C@@H](C(=O)N3CCOCC3)[C@H]2C1=O the results were HCV inh 0.56µM and AMA1-RON2 inh inactive.
Screening Oc1c(I)cc(I)c2cccnc12 returned HCV inh inactive[8.37 µM], CHX counter inactive, Pf growth 48h inconclusive, Shiga toxin inh inactive, AMA1-RON2 inh inactive and Pf growth 96h 11µM!.
For COCCCn1cc(CN2CC(N3CCCCC3)CS2(=O)=O)nn1 (configuration not stated) the results were AMA1-RON2 inh inactive.
Screening COc1ccc(S(=O)(=O)N2CCCCC2)cc1NC(=O)c1ccc(OC)c(OC)c1 returned HCV inh inconclusive, Pf growth 48h inconclusive, AMA1-RON2 inh inactive and Pf growth 96h inconclusive.
For COc1ccc(-c2noc(CCC(=O)Nc3cccnc3)n2)cc1OC the results were HCV inh inactive, CHX counter inactive, Pf growth 48h inactive, Shiga toxin inh inactive, AMA1-RON2 inh inactive and Pf growth 96h inconclusive.
Cc1nn(CC(=O)Nc2ccc(S(N)(=O)=O)cc2)c(=O)c2ccccc12 was read as HCV inh inactive, CHX counter inactive, Pf growth 48h inactive[0.00184 µM], Shiga toxin inh inactive, AMA1-RON2 inh inactive and Pf growth 96h inactive.
COCCCN(C(=O)Nc1ccc(C)c(C)c1)C(C)c1ccccn1 (configuration not stated) was read as HCV inh inactive, CHX counter inactive, Shiga toxin inh inactive, AMA1-RON2 inh inactive and Pf growth 96h 13.1µM.
For O=C(CCl)N1c2ccccc2Sc2ccc3ccccc3c21 the results were AMA1-RON2 inh inactive.
`O=C(CNC(=S)NC(=O)c1ccco1)c1ccccc1` gave HCV inh inactive, CHX counter 37.5, Pf growth 48h inactive, Shiga toxin inh 74.9, AMA1-RON2 inh inactive and Pf growth 96h inactive.
`Clc1cccc2c1CCN(Cc1nc(-c3cnccn3)no1)C2` gave HCV inh inactive, CHX counter inactive, Pf growth 48h inconclusive, Shiga toxin inh inactive, AMA1-RON2 inh inactive and Pf growth 96h inconclusive.
For COc1ccc(Cl)cc1C(=O)NCC(c1ccco1)N1CCCC1 (configuration not stated) the results were HCV inh inconclusive, CHX counter inactive, Pf growth 48h inconclusive, Shiga toxin inh inactive, AMA1-RON2 inh inactive and Pf growth 96h 4.15µM.
Screening COC(=O)CNC(=O)COC(=O)/C=C/c1ccc2ccccc2n1 returned HCV inh inactive, CHX counter 20, Pf growth 48h inconclusive, Shiga toxin inh 32, AMA1-RON2 inh inactive and Pf growth 96h inactive.
Screening Cc1cc(C)c(C)c(C(=O)CSc2nnc(-c3ccc4[nH]c(C)c(C)c4c3)o2)c1C returned HCV inh inconclusive, CHX counter inactive, Pf growth 48h 13.1µM, Shiga toxin inh inactive, AMA1-RON2 inh inactive and Pf growth 96h inconclusive.
CCOC(=O)CSc1nc2cc(C)cc(C)c2cc1C#N was read as HCV inh inactive, CHX counter 14, Pf growth 48h inactive, Shiga toxin inh inactive and AMA1-RON2 inh inactive.
`CC(=O)C(O)C(c1ccccc1)c1c(O)c2ccccc2oc1=O` (configuration not stated) gave CHX counter inactive and Shiga toxin inh inactive.
CCn1c(SCC(=O)Nc2ccc(OC)cc2OC)nc2nc3c(cc2c1=O)COC(C)(C)C3 was read as HCV inh inconclusive, CHX counter inactive, Pf growth 48h inconclusive, Shiga toxin inh inactive, AMA1-RON2 inh inactive and Pf growth 96h 8.28µM.
C/C(=N\NC(=O)c1cccc([N+](=O)[O-])c1)c1ccncc1 was read as HCV inh inactive, CHX counter inactive, Pf growth 48h inactive, Shiga toxin inh inactive, AMA1-RON2 inh inactive and Pf growth 96h inactive.
Screening Cn1cnnc1Sc1ccc(/C=C(\CCC(=O)O)c2nc3ccccc3s2)cc1[N+](=O)[O-] returned HCV inh inactive, CHX counter inactive, Pf growth 48h inactive, Shiga toxin inh inactive, AMA1-RON2 inh inactive and Pf growth 96h inactive.
For O=C(CSc1nccn1Cc1ccccc1)Nc1nccs1 the results were HCV inh inactive, CHX counter 37, Pf growth 48h inactive, Shiga toxin inh active, AMA1-RON2 inh inactive and Pf growth 96h inactive.
O=C(Nc1ccn(Cc2c(F)c(F)cc(F)c2F)n1)c1cccc(Cn2cc([N+](=O)[O-])cn2)c1 was read as HCV inh inactive, CHX counter inactive, Shiga toxin inh inactive, AMA1-RON2 inh inactive and Pf growth 96h 9.3µM.
`C[n+]1ccccc1/C=C/c1ccc(C#N)cc1` gave HCV inh inactive, CHX counter inactive, Pf growth 48h inactive, AMA1-RON2 inh inactive and Pf growth 96h inconclusive.
For COc1cc(C(=O)NC(=S)Nc2ccc(N3CCCC3)cc2)cc(OC)c1OC the results were HCV inh inconclusive, CHX counter inactive, Pf growth 48h 9.3µM, Shiga toxin inh inactive, AMA1-RON2 inh inactive and Pf growth 96h inconclusive.
`O=C(CSc1nnc(Cc2cccs2)n1-c1ccc(Cl)cc1)NCc1ccc2c(c1)OCO2` gave HCV inh inactive, CHX counter inactive, Pf growth 48h 0.93µM, Shiga toxin inh inactive, AMA1-RON2 inh inactive and Pf growth 96h 7.4µM.
CC(NC(=O)c1ccc(S(=O)(=O)Nc2ccccc2Cl)cc1)c1ccncc1 (configuration not stated) was read as HCV inh inactive and AMA1-RON2 inh inactive.
